We go through 19 compounds from the supplement of paper PMC10127200.

Common to all, as to test: Euclidean distance of Cell Painting phenotypic profile (signed KS, 77 features) to DMSO centroid (dimensionless distance); 5 or 10 uM (library dependent); higher = stronger phenotypic change vs DMSO (phenoactivity)
What all share (conditions): 48 h

For one test, the system named is 786-O. The method in brief:
(§1)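 Stained cells were imaged confocally at 20X with 9 fields per well, after 48 h of exposure to library compounds at 10 or 5 uM (set by library; 0.1% DMSO final). The cells were five cancer lines and a healthy fibroblast line. From the images, Harmony extracted 77 features, each expressed as a signed Kolmogorov-Smirnov statistic relative to same-plate vehicle wells. Phenoactivity is measured as Euclidean distance to the median vehicle profile, using plate-position-corrected, correlation-weighted profiles averaged across replicates at the top dose.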

A further test concerns A549. The method in brief: as §1
Another test concerns DU145. An outline of the steps: as §1
The test system of a further test is FB. An outline of the steps: as §1
The test system of another test is HEPG2. The method in brief: as §1
The test system of another test is OVCAR4. The method in brief: as §1

Where a name gives a salt, the structure may show the parent alone.

Take `CC1(C)OCCn2c1nc1c(N3CCOCC3)nc(-c3cnc(N)nc3)nc12`: the Euclidean distance with 786-O was determined as 2.79; with A549, 2.94; with DU145 it was 2.05; in the test with FB it was 4.44; in the test with HEPG2 it was 2.32; with OVCAR4 it was 2.93.
Take `CCN(CC)C(=O)Nc1ccc(OCC(O)CNC(C)(C)C)c(C(C)=O)c1` (centres undefined) [Celiprolol hydrochloride]: the Euclidean distance was 0.816 in the test with 786-O; 0.829 in the test on A549; 1.41 in the test on DU145; 1.17 in the test with FB; 0.422 in the test on HEPG2; 1.24 with OVCAR4.
With `OCc1ccc(-c2ccc(-c3ccc(CO)s3)o2)s1`, the Euclidean distance in the test with 786-O is 2.79; in the test on A549 it was 2.26; in the test with DU145, 1.44; with FB it was 2.66; with HEPG2, 4.78; in the test with OVCAR4 it was 5.04.
Take `COCCNc1cc(NC(=O)N2CCCc3cc(CN4CCN(C)CC4=O)c(C=O)nc32)ncc1C#N`: the Euclidean distance was found to be 0.599 with 786-O; 1.34 with A549; 0.736 with DU145; 1.03 in the test with FB; 1.18 in the test on HEPG2; 0.826 in the test with OVCAR4.
On to `CC1(C)NC(=O)N(c2ccc([N+](=O)[O-])c(C(F)(F)F)c2)C1=O` [Nilutamide], for which the Euclidean distance came to 0.81 in the test with 786-O; 0.753 with A549; 1.03 with DU145; 0.9 with FB; 0.474 in the test on HEPG2; 0.959 in the test with OVCAR4.
In the case of `Cc1ccc(Cl)cc1N(CC(=O)Nc1c(F)cccc1F)S(C)(=O)=O`, the Euclidean distance amounted to 0.896 in the test on 786-O; 1.9 with A549; 0.886 in the test with DU145; 0.614 in the test on FB; 0.565 in the test on HEPG2; 0.763 in the test with OVCAR4.
Consider `C[C@]1(O)C[C@@H](c2nc(-c3ccc4ccc(-c5ccccc5)nc4c3)c3c(N)nccn32)C1` [OSI-906 (Linsitinib)], for which the Euclidean distance with 786-O came to 1.12; with A549, 1.34; in the test on DU145, 0.877; in the test on FB, 1.19; in the test with HEPG2 it was 1.12; in the test with OVCAR4 it was 1.27.
For `CC(=O)N1CCN(CCOc2ccc(C3CCN(C4=Nn5c(nnc5C(F)(F)F)CC4)CC3)cc2)CC1`, the Euclidean distance with 786-O was 1.54; in the test on A549, 0.992; with DU145 it was 1.22; in the test with FB, 1.76; in the test with HEPG2, 2.06; in the test with OVCAR4 it was 2.66.
Take `CC12CCC(CC1=O)C2(C)C` (centres undefined) [Camphor]: the Euclidean distance in the test on 786-O was 0.669; in the test on A549 it was 0.742; with DU145 it was 0.875; in the test with FB it was 0.818; in the test on HEPG2 it was 0.352; in the test on OVCAR4, 1.67.
Regarding `Nc1nc(/C(=C/CC(=O)O)C(=O)N[C@@H]2C(=O)N3C(C(=O)O)=CCS[C@H]23)cs1` [Ceftibuten dihydrate], the Euclidean distance with 786-O worked out at 1.22; with A549, 0.568; with DU145, 1.24; in the test on FB, 1.2; in the test on HEPG2, 1.17; in the test on OVCAR4, 0.987.
Turning to `CC(C)NCC(O)COc1cccc2ccccc12` (centres undefined) [Propranolol HCl], the Euclidean distance worked out at 1.23 with 786-O; 0.818 in the test on A549; 0.949 in the test on DU145; 0.645 in the test on FB; 0.798 in the test on HEPG2; 1.01 with OVCAR4.
Regarding `CCC(C)(C)C(=O)O[C@H]1C[C@@H](C)C=C2C=C[C@H](C)[C@H](CC[C@@H]3C[C@@H](O)CC(=O)O3)[C@H]21` [Simvastatin], the Euclidean distance in the test on 786-O was 1.35; in the test with A549, 0.686; with DU145 it was 1.1; in the test on FB it was 1.4; in the test with HEPG2, 1.9; with OVCAR4, 1.18.
`CC#C[C@]1(O)CC[C@H]2[C@@H]3CCC4=CC(=O)CCC4=C3[C@@H](c3ccc(N(C)C)cc3)C[C@@]21C` [Mifepristone]: the Euclidean distance in the test on 786-O is 1.22; in the test on A549, 1.62; in the test with DU145, 1.48; in the test with FB, 1.13; in the test on HEPG2, 1.01; with OVCAR4, 1.14.
For the compound `CC[C@H]1OC(=O)[C@@](C)(F)C(=O)[C@H](C)[C@@H](O[C@@H]2O[C@H](C)C[C@H](N(C)C)[C@H]2O)[C@](C)(OC)C[C@@H](C)C(=O)[C@H](C)[C@H]2N(CCCCn3cc(-c4cccc(N)c4)nn3)C(=O)O[C@]12C` [Solithromycin], the Euclidean distance in the test on 786-O came to 1.63; in the test on A549, 1.89; in the test with DU145 it was 1.57; with FB it was 1.86; with HEPG2 it was 2.27; with OVCAR4, 0.99.
In the case of `CCc1nc2c(C)cc(N3CCN(CC(=O)N4CC(O)C4)CC3)cn2c1N(C)c1nc(-c2ccc(F)cc2)c(C#N)s1` [Ziritaxestat (GLPG1690)], the Euclidean distance in the test on 786-O came to 1.57; in the test with A549, 1.31; in the test on DU145 it was 0.685; in the test on FB, 2.02; in the test on HEPG2, 1.42; in the test on OVCAR4 it was 1.68.
With `N[C@@H](CC(=O)O)C(=O)O` [L-aspartic Acid], the Euclidean distance with 786-O amounted to 1.2; in the test with A549 it was 1.3; in the test with DU145, 0.701; in the test with FB, 0.809; in the test on HEPG2, 0.455; in the test with OVCAR4 it was 1.44.
In the case of `CC1(C)O[C@@H]2C[C@H]3[C@@H]4C[C@H](F)C5=CC(=O)C=C[C@]5(C)[C@@]4(F)[C@@H](O)C[C@]3(C)[C@]2(C(=O)CO)O1` [Fluocinolone Acetonide], the Euclidean distance in the test with 786-O was 1.43; in the test with A549, 1.77; in the test on DU145, 2; in the test on FB, 2.02; with HEPG2, 0.86; in the test with OVCAR4 it was 2.22.
For `CN1CCN(c2nc(C3=C(c4c[nH]c5ccccc45)C(=O)NC3=O)c3ccccc3n2)CC1` [Sotrastaurin], the Euclidean distance came out at 2.18 with 786-O; 1.58 in the test on A549; 1.36 in the test with DU145; 2.47 in the test on FB; 1.37 with HEPG2; 1.2 in the test on OVCAR4.
In the case of `Cc1ccc(Nc2c(F)cccc2Cl)c(CC(=O)O)c1` [Lumiracoxib], the Euclidean distance is 1.54 in the test with 786-O; 0.989 with A549; 0.9 in the test on DU145; 1.33 with FB; 0.549 in the test on HEPG2; 1.36 in the test with OVCAR4.
